Screens (PubChem BioAssay)
Pf apPOL block – Pf-apPOL DNA polymerase inhibition; Recombinant Pf-apPOL, molecular beacon fluorescence, 1.5 h; inhibition, % at 10 µM; hit rate 0.25% among 210,000
mHTT CaM bind – inhibitors of human mutant huntingtin-calmodulin interaction; AID 1671202; inhibition, % at 15 µM; AlphaScreen His-mHTT/GST-CaM binding, luminescence; hit rate 3.6% among 190,000
Hits are given with their value; – = inactive; · = not tested or not shown. In the library only some 3.5% were active in any assay of this set; here they are far more common. No stated cut-off is given here; in the data, active means inhibition above about 50%; inactive means the rest.

SMILES | Pf apPOL block | mHTT CaM bind
O=C(c1noc2c1CCCC2)N1CCN(c2cccc(C(F)(F)F)c2)CC1 | – | –
CCc1ccc(C(Nc2ccccn2)c2ccc3cccnc3c2O)cc1 (stereo unspecified) | – | 97.0
COc1ccc(C2/C=C\C(c3ccc(OC)cc3)N(Cc3ccc(F)cc3)C(=O)C(=O)N2Cc2ccc(F)cc2)cc1 (stereo unspecified) | – | –
CC(C)(Oc1ccc(Cl)cc1)C(=O)N1CCN(c2cccc(Cl)c2)CC1 | – | –
COc1ccc(C(CC(=O)N2CCCC2)c2c(O)cc(OC)cc2OC)cc1 (stereo unspecified) | – | –
Cc1cc(C(=O)Nc2ccc(-c3nc4ccccc4[nH]3)cc2)nn1C | – | –
CN(C)c1ccc(C2C3=C(CCCC3=O)Nc3nc(SCc4ccccc4F)[nH]c(=O)c32)cc1 (stereo unspecified) | – | 52
N#CSC(CS(=O)(=O)c1ccccc1)c1ccccc1 (stereo unspecified) | – | –
Cn1c(=O)n(C)c2cc(N=Cc3ccc(Br)c([N+](=O)[O-])c3)ccc21 | – | –
COCCN=C1Nc2ccccc2NC12CCCN(C(=O)c1ccncc1)C2 (stereo unspecified) | – | –
Cc1ccnc(N2CCC(C(=O)N3CCN(c4cccc(C)c4C)CC3)CC2)n1 | – | –
O=C(CS(=O)(=O)Cc1ccccc1)Nc1nnc(-c2ccccc2Cl)o1 | – | –
O=[N+]([O-])c1cc(O)c2ncccc2c1 | – | 100
C=CCN1C(=O)C(O)(CC(=O)c2ccc(F)cc2)c2ccccc21 (stereo unspecified) | – | –
COc1ccc(C(=O)Nc2ccc(N3CCCC3)cc2)cc1 | – | 99.0
CC(=O)Nc1ccc2c(c1)CC(C(=O)NCc1ccc(C)cc1)CO2 (stereo unspecified) | – | –
CC[N+]1(CC(O)COc2ccc(C(C)(C)CC(C)(C)C)cc2)CCCC1 (stereo unspecified) | – | 84
CN1CCC(NC(=O)C2CCc3sc(C(=O)N4CCCCC4)cc3C2)CC1 (stereo unspecified) | – | –
c1ccc(-c2ccc(C3CC(c4cccs4)n4ncnc4N3)cc2)cc1 (stereo unspecified) | – | 55.0
O=C(NCc1ccc(N2CCCC2)cc1)c1ccc(N2CCNC(c3ccccc3)C2)nc1 (stereo unspecified) | – | 79
COc1ccccc1N=c1oc2ccccc2cc1C(=O)Nc1ccccc1F | – | –
CNCC(O)COc1cc(C)ccc1C(C)C (stereo unspecified) | – | –
COc1ccc(O)c(/C=C2\C(=O)Nc3ccc(Br)cc32)c1 | – | 91
CN(C)S(=O)(=O)c1ccc(C(=O)Nc2nc(-c3cccs3)cs2)cc1 | – | –
O=C(CCCN1C(=O)c2ccccc2C1=O)Nc1nc2ccccc2s1 | – | –
SMILES | Pf apPOL block | mHTT CaM bind
COC(CNC(=O)c1ccc(N2CCCCCC2)c([N+](=O)[O-])c1)OC | – | –
COc1ccc(C2=NN3C(C2)c2cc(Br)ccc2OC32C(=O)Nc3ccccc32)cc1 (stereo unspecified) | – | 100
COc1cc(/C=C2/NC(=O)NC2=O)c([N+](=O)[O-])cc1OC | – | –
CCNc1cc(N2CCC(CCC(=O)Nc3ccc(OC)c(OC)c3)CC2)ncn1 | – | –
C[C@H](CCC(=O)OCc1cn(CC(=O)c2ccc(O)cc2)nn1)[C@H]1CC[C@H]2[C@@H]3CC[C@@H]4C[C@H](O)CC[C@]4(C)[C@H]3C[C@H](O)[C@]12C | – | –
COc1ccc(N2COc3ccc(OC)cc3C2)cc1 | – | 53
O=C(Nc1ccccc1)N1CCc2[nH]cnc2C1c1ccccn1 (stereo unspecified) | – | 50.8
NC(=O)CSc1cccc2cccnc12 | – | 83
COc1cc(C=C2SC(=S)N(c3ccc(C(=O)O)c(O)c3)C2=O)ccc1O | – | 69.9
COc1ccc(OC)c(N=Cc2c(C)c(Cl)c(C)c([N+](=O)[O-])c2O)c1 | – | –
CCCNC(=O)Cc1cn2cc(Br)ccc2n1 | – | –
CCCn1c(CCc2ccc(NS(C)(=O)=O)cc2)nc2ccccc21 | – | –
Cc1ccc2cccc(NC(=O)C(F)(F)F)c2n1 | – | –
O=C1C(=O)N(Cc2ccc(Cl)cc2)c2ccc(S(=O)(=O)N3CCOCC3)cc21 | – | 92.0
COc1cc(/C=C2\C(=O)NC(=O)N(c3cccc(C)c3)C2=O)cc(OC)c1O | – | –
COc1ccc(-c2c(C)oc3c(C)c(OC)ccc3c2=O)cc1 | – | –
Cc1ccn2c(NC(=O)CC(C)C)c(-c3ccccc3C)nc2c1 | – | –
CCc1nc(-n2cccc2)sc1C(=O)Nc1ccc(Cl)cc1 | – | –
CCCn1cc(C2=CCN(C(=O)NCCc3ccccc3)CC2)c2cccnc21 | – | –
COc1ccc(-c2cc(C(F)(F)F)n3nc(C(=O)O)c(Br)c3n2)cc1 | – | 65
CSc1cccc(NC(=O)C(=O)NCCC2=CCCCC2)c1 | – | –
CCCC(=O)N1CCCC(c2ccnc(Nc3cccc(F)c3)n2)C1 (stereo unspecified) | – | 62
O=[N+]([O-])c1ccc(O)c(C=Nc2nc3c(O)cccc3s2)c1 | – | –
COc1ccc(NC(=O)C2CCN(c3c(C#N)cnc4ccc(C)cc34)CC2)cc1 | – | –
CC(Cc1cccs1)NC(=O)Cc1cccc2ccccc12 (stereo unspecified) | – | –
SMILES | Pf apPOL block | mHTT CaM bind
Cc1ccccc1C(=O)N1CCCC(c2ccnc(-c3ccccc3)n2)C1 (stereo unspecified) | – | –
O=C(NCC(O)C1CCCCC1)c1ccc(-c2ccccc2)cc1 (stereo unspecified) | – | –
CCN(CC)C(=O)c1cc(=O)[nH]c2ccccc12 | – | –
O=c1cc(-c2ccccc2)[nH][nH]1 | – | 100.1
COc1cc(C=C2Oc3c(ccc4c3CN(CCN3CCOCC3)CO4)C2=O)cc(OC)c1OC | – | 89
CCC(C)(Nc1ccc(N(C)C)cc1)c1nnnn1-c1c(C)cccc1C (stereo unspecified) | – | 55
O=C(Nc1cccc(F)c1)N1CCC2(CC1)Nc1ccccc1-n1cccc12 | – | 71
CCN1c2cc(F)ccc2C(=O)NC12CCN(C(=O)c1ccc(C)cc1)CC2 | – | –
Cc1ccc(CN2C(=O)NC3(CCN(C(=O)COc4cccc(C)c4)CC3)C2=O)cc1 | – | –
C=CCNC(=O)c1cnn2c(C(F)(F)F)cc(-c3ccccc3)nc12 | – | 51.0
CSc1ccc(CNC(=O)c2cc3c(s2)CN(C(C)C)C3)cc1 | – | –
CCCCSc1nc2c(c(C(F)(F)F)c1C#N)CC(C)CC2 (stereo unspecified) | · | –
COc1cc(/C=C2\C(=O)ON=C2C)cc(Br)c1OCc1cccc(F)c1 | – | 51
Cc1noc(C)c1-n1sc(=O)n(-c2ccc(F)cc2)c1=O | 73.3 | ·
CCC(C)NC(=O)CSc1nc2n[nH]c(C)c2c(=N)n1-c1ccc(Br)cc1 (stereo unspecified) | – | 75.0
Cc1cccc(NC(c2ccccc2F)c2ccc3ccc(C)nc3c2O)n1 (stereo unspecified) | – | 71.0
COc1ccc(N(CC(N)=O)S(C)(=O)=O)cc1OC | – | –
O=C(NCCc1ccco1)c1cc2n(n1)CCCN(Cc1ccccc1)C2=O | – | –
Cc1cccc2c(=O)c(-c3ccc4c(c3)OCO4)c(NC(=O)C3CCCCC3)oc12 | – | –
O=S(=O)(Nc1nccs1)c1ccc(N=Cc2cc(Br)ccc2O)cc1 | – | 88.0
COc1ccc(/C=C/c2ccc3c(Cl)ccc(O)c3n2)cc1 | – | 79.0
CC1=NN(c2ccc(Cl)cc2)C(=O)C1 | – | 68
